The source of these data is PubChem BioAssay AID590 (National Center for Advancing Translational Sciences (NCATS), 2007).

Hit rate of the full screen: of about 59,000 compounds, about 6,500 (11%) were called active. Not shown: some 15% with an inconclusive outcome. Rule as the data show it: active = max dye-equivalent concentration above about 10 nM; inconclusive = mostly about 1.1 nM to 9.6 nM; inactive = weaker than that. For the sample, actives were picked, then their nearest neighbours and some compounds at random.

This test in a line: qHTS Assay for Spectroscopic Profiling in A350 Spectral Region. The settings on record: Compound autofluorescence, 340/450 nm, Alexa 350 dye-equivalents; active compounds read high.
In the case of `CC(C)(CNCC(O)c1ccccc1)N1CCOCC1` (stereo unspecified), the max dye-equivalent concentration entry is “inactive”.

On to `COc1cc(C2C(C(=O)c3sc(C)nc3C)=C(O)C(=O)N2CCN(C)C)cc(OC)c1OC` (stereo unspecified), for which the max dye-equivalent concentration entry was “inactive”.

On to `CCC(=O)Nc1cccc(NC(=O)c2cccnc2)c1`, for which the max dye-equivalent concentration result was “inactive”.

Regarding `CC(=O)c1ccc(NC(=O)N[C@@H](Cc2ccccc2)C(=O)O)cc1`, the max dye-equivalent concentration entry is “inactive”.

On to `CC(=O)c1cc(-c2ccccc2)[nH]c1N1CCCC1`, for which the max dye-equivalent concentration result was “inactive”.

On to `CCOc1ccc(NS(=O)(=O)c2ccc(OCC(=O)NCCCOC)cc2)cc1`, for which the max dye-equivalent concentration result is “inactive”.

Regarding `CC(C)OCCCNC(=O)C1CC(=O)N(C2CCCCCCC2)C1` (stereo unspecified), the max dye-equivalent concentration entry was “inactive”.

As for `CC(=O)N1CCC2(CCCN(Cc3ccc(C#N)cc3)C2)CC1`, the max dye-equivalent concentration entry is “inactive”.

As to `O=C(O)CCN1C(=O)CC2(CCCCC2)C1=O`, the max dye-equivalent concentration entry is “inactive”.

On to `CC(=O)N=c1ncn(CC(COC(C)=O)OC(C)=O)c2nc[nH]c12` (stereo unspecified), for which the max dye-equivalent concentration result was “inactive”.

Take `COc1cccc(Cn2c(=O)c(CCc3ccccc3)nc3cnc(N(C)C)nc32)c1`: the max dye-equivalent concentration was 31 nM (active).

With `O=C(Oc1cccnc1)c1cc2ccccc2oc1=O`, the max dye-equivalent concentration was 96 nM (active).

For the molecule `N#Cc1c2c(c(-c3ccccc3)[nH]c1=O)CCCC2`, the max dye-equivalent concentration is 20 nM (active).

As for `COc1ccc2[nH]c(=O)c(CN(CC3CCCO3)C(=O)Nc3ccccc3)cc2c1` (stereo unspecified), the max dye-equivalent concentration was 100 nM (active).

Regarding `CCc1nc(C)cn1S(=O)(=O)c1cc(OC)c(C)cc1C`, the max dye-equivalent concentration result is “inactive”.

In the case of `O=C(c1cccc2ccccc12)N1CCN(c2ccccc2F)CC1`, the max dye-equivalent concentration entry was “inactive”.

`CCOC(=O)c1c(-n2cnnn2)sc(C)c1C`: the max dye-equivalent concentration result is “inactive”.

Regarding `CCN1CCN(C(=O)CN(C)S(=O)(=O)c2ccc(OC)cc2)CC1`, the max dye-equivalent concentration entry is “inactive”.

For `CSCCC(NS(=O)(=O)/C=C/c1ccccc1)C(=O)N1CCC(C)CC1` (stereo unspecified), the max dye-equivalent concentration result was “inactive”.

As for `COC(=O)c1cn(CC(=O)NCc2cccs2)c2ccccc12`, the max dye-equivalent concentration result is “inactive”.

Consider `O=c1cc(-c2ccc(O)c(O)c2)oc2cccc(O)c12`, for which the max dye-equivalent concentration result was “inactive”.

Turning to `Cn1c(=O)[nH]c(=O)c2c1nc(Br)n2CCCCSc1nc2ccccc2o1`, the max dye-equivalent concentration result is “inactive”.

As for `CCN1CCCC1CNc1ncnc2c1[nH]c1ccc(F)cc12` (stereo unspecified), the max dye-equivalent concentration is 14 nM (active).

For `Cc1noc(C)c1COC(=O)Cn1c(C)nc2ccccc21`, the max dye-equivalent concentration result is “inactive”.

For the molecule `CCCC(=O)N(CCc1ccccc1)Cc1nc2ccccc2c(=O)[nH]1`, the max dye-equivalent concentration result was “inactive”.

As for `COc1ccccc1CNC(=O)C1CCN(S(C)(=O)=O)CC1`, the max dye-equivalent concentration result was “inactive”.

As to `COc1ccc(-c2c3c(=O)n(C)c(=O)n(C)c3cn2NC(C)=O)cc1`, the max dye-equivalent concentration is 2600 nM (active).

As to `Cc1cccc(CNc2cc(-c3ccccc3Cl)ncn2)c1`, the max dye-equivalent concentration entry is “inactive”.

On to `CCNC(=O)CCc1nc(-c2ccc(C(C)(C)C)cc2)no1`, for which the max dye-equivalent concentration entry is “inactive”.

For the molecule `O=C1[C@@H]2C(Cc3ccc(O)cc3)NC3(C(=O)Nc4ccc(F)cc43)[C@@H]2C(=O)N1c1ccc(F)cc1` (stereo partly specified), the max dye-equivalent concentration entry was “inactive”.

For the molecule `CC(=O)/C(C)=N\O`, the max dye-equivalent concentration entry is “inactive”.

For `c1cncc(CNc2ccnc(-c3ccc4c(c3)OCO4)n2)c1`, the max dye-equivalent concentration is 15 nM (active).

Take `O=C1c2ccccc2C(=O)N1CCc1nn[nH]n1`: the max dye-equivalent concentration entry was “inactive”.

On to `O=C(NC1CCCCC1)C1c2ccccc2C(=O)N1Cc1ccco1` (stereo unspecified), for which the max dye-equivalent concentration entry is “inactive”.

With `Nc1cc(=O)nc(SCc2ccccc2)n1Cc1ccco1`, the max dye-equivalent concentration result is “inactive”.

For the molecule `CCC(=O)Nc1ccc2c(c1)nc(CCN1CCN(C)CC1)n2C`, the max dye-equivalent concentration result is “inactive”.

Take `CC(C)=C(NC(=O)c1ccco1)C(=O)NCCc1nc2ccccc2[nH]1`: the max dye-equivalent concentration result was “inactive”.

On to `Cc1ccc(CNC(=O)C2CCCN(S(C)(=O)=O)C2)cc1` (stereo unspecified), for which the max dye-equivalent concentration entry was “inactive”.

For `CCOC(=O)N1CC=C2C(C#N)=C(N)C(C#N)(C#N)[C@H](c3cccs3)[C@H]2C1`, the max dye-equivalent concentration is 35 nM (active).

As to `CS(=O)(=O)N(CC(=O)N1CCN(c2cccc(Cl)c2)CC1)c1ccccc1`, the max dye-equivalent concentration entry is “inactive”.

For the molecule `CC(C)(C)c1csc(NC2=NS(=O)(=O)c3ccccc32)n1`, the max dye-equivalent concentration entry was “inactive”.

In the case of `Cc1ccccc1CSc1nnc(-c2ccccn2)n1N`, the max dye-equivalent concentration result was “inactive”.

Take `CC1(C)Cc2ccccc2-c2nc(CN3CCOCC3)[nH]c(=O)c21`: the max dye-equivalent concentration entry is “inactive”.

Regarding `O=C(CN1C(=O)CCS(=O)(=O)c2ccccc21)NCc1ccc(F)cc1`, the max dye-equivalent concentration entry is “inactive”.

On to `COc1ccc2oc(=O)c(C(=O)N3CCCc4ccccc43)cc2c1`, for which the max dye-equivalent concentration entry is “inactive”.

Consider `CNC(=O)c1ccc2nc(NC(C)=O)sc2c1`, for which the max dye-equivalent concentration entry was “inactive”.

`Cn1c(=O)c2c(nc(OCc3cccnc3)n2Cc2ccccc2)n(C)c1=O`: the max dye-equivalent concentration entry was “inactive”.

As to `COc1ccc(C(=O)N2CCC[C@@]3(CCN(C(=O)NC(C)C)C3)C2)cc1`, the max dye-equivalent concentration entry was “inactive”.

Turning to `CC1(C)Cc2c(sc3nc4n(c(=N)c23)CCCCC4)CO1`, the max dye-equivalent concentration result is “inactive”.

For `CC(C)(CSc1nncn1/N=C/c1ccco1)NS(=O)(=O)c1ccc(Cl)cc1`, the max dye-equivalent concentration result is “inactive”.

On to `COc1ccc(C(=O)NC(=O)CSc2nnc(-c3ccco3)n2-c2ccccc2)cc1`, for which the max dye-equivalent concentration entry is “inactive”.

`CCc1nnc(NS(=O)(=O)c2ccc(NS(=O)(=O)c3ccccc3)cc2)s1`: the max dye-equivalent concentration entry is “inactive”.

In the case of `O=C(CSc1nnc(-c2cccs2)n1-c1ccccc1)NCc1ccco1`, the max dye-equivalent concentration was 11 nM (active).

With `COCCCn1c2nc3ccccc3nc2c2c(=O)n(Cc3ccc(Cl)cc3)c(C)nc21`, the max dye-equivalent concentration is 380 nM (active).

In the case of `COc1ccccc1CN1CC2(CCN(S(=O)(=O)c3ccccc3)CC2)C1`, the max dye-equivalent concentration result was “inactive”.

Consider `CC(C)(C)n1nnnc1C(c1cccs1)N(Cc1cccnc1)CC1CCCO1` (stereo unspecified), for which the max dye-equivalent concentration result is “inactive”.

`CC1CN(C2CCCCC2)c2nc3c(c(=O)n(C)c(=O)n3C)n2C1` (stereo unspecified): the max dye-equivalent concentration result was “inactive”.

Regarding `CCCSc1nc2c(c(=O)[nH]c(=O)n2C)n1CCc1ccccc1`, the max dye-equivalent concentration result was “inactive”.

Turning to `COc1ccc(-n2c(C)nc3c(cnn3-c3ccccc3)c2=O)cc1`, the max dye-equivalent concentration result is “inactive”.

Take `CCC(c1nnnn1C1CCCC1)N1CCN(C(=O)c2ccco2)CC1` (stereo unspecified): the max dye-equivalent concentration entry was “inactive”.

For `CCOC(=O)CN(C(=O)CN1CCOCC1)c1ccc(Br)cc1`, the max dye-equivalent concentration entry was “inactive”.

For `Cc1cc(=O)[nH]c(SCc2cc(Cl)ccc2OC(F)F)n1`, the max dye-equivalent concentration result is “inactive”.

`CCOC(=O)c1c(C)n(C)c2ccc(OC)c(NC(=O)CN3CCC4(CC3)OCCO4)c12`: the max dye-equivalent concentration entry was “inactive”.

Take `O=C(NCCc1ccco1)c1nn(Cc2ccccc2)c(=O)c2ccccc12`: the max dye-equivalent concentration entry is “inactive”.

For the molecule `COc1ccc(-c2cc3ccc(OCc4nn[nH]n4)cc3oc2=O)cc1`, the max dye-equivalent concentration is 11000 nM (active).

Regarding `COc1c(F)c(F)c(-c2csc(N)n2)c(F)c1F`, the max dye-equivalent concentration was 15 nM (active).

Turning to `CCn1cc(C(=O)NCc2ccc(OC)cc2OC)c(=O)c2ccc(C)nc21`, the max dye-equivalent concentration entry was “inactive”.

On to `CC(=O)N1CCC(C(=O)Nc2nc(-c3ccccc3)ns2)CC1`, for which the max dye-equivalent concentration was 1700 nM (active).

On to `COc1cc(C(=O)Nc2oc(-c3ccccc3)c(-c3ccccc3)c2C#N)cc(OC)c1OC`, for which the max dye-equivalent concentration is 11 nM (active).

As to `OCCN1CCN(CC/C=C2\c3ccccc3Sc3ccc(C(F)(F)F)cc32)CC1`, the max dye-equivalent concentration entry is “inactive”.

For the molecule `Cn1c(-c2ccc(F)cc2)cnc1SCC(=O)NCc1ccco1`, the max dye-equivalent concentration result was “inactive”.

Regarding `O=C(COc1cccc(-n2cnnn2)c1)NCCC1=CCCCC1`, the max dye-equivalent concentration entry is “inactive”.

For the molecule `COc1ccc(CC(=O)Nc2ccc3c(c2)CCC3)cc1S(=O)(=O)N1CCOCC1`, the max dye-equivalent concentration entry was “inactive”.

On to `CCOc1cc(C)c(Cl)cc1S(=O)(=O)n1nnc2ccccc21`, for which the max dye-equivalent concentration result is “inactive”.

In the case of `CC1=C(C(=O)Nc2ccccc2)C(c2cccs2)C(C#N)=C(SCC#N)N1` (stereo unspecified), the max dye-equivalent concentration entry was “inactive”.

With `O=C1c2cccnc2C(Nc2ccc(S(=O)(=O)N3CCCCCC3)cc2)N1Cc1ccccc1` (stereo unspecified), the max dye-equivalent concentration entry is “inactive”.

Consider `Cc1cccc(Cn2c(N3CCN(c4ccccc4)CC3)nc3c2c(=O)n(C)c(=O)n3C)c1`, for which the max dye-equivalent concentration result was “inactive”.

Consider `O=c1[nH]c(=O)n([C@H]2C[C@H](O)[C@H](CO)O2)cc1Br`, for which the max dye-equivalent concentration result was “inactive”.

Take `Cn1c(=O)cc(SCC(=O)N2CCCC2)c2cc(Cl)ccc21`: the max dye-equivalent concentration was 12 nM (active).

Regarding `Cc1c(NC(=O)c2cccnc2)c(=O)n(-c2ccccc2)n1C`, the max dye-equivalent concentration entry was “inactive”.

Turning to `CCn1ccnc1C[C@@H]1COc2ccccc2O1`, the max dye-equivalent concentration result was “inactive”.

Consider `O=C(NC12CC3CC(CC(C3)C1)C2)N1CCCC(CO)C1` (stereo unspecified), for which the max dye-equivalent concentration entry is “inactive”.

For the molecule `COc1cc([C@H]2c3cc4c(cc3[C@@H](O[C@@H]3O[C@H]5CO[C@@H](C)O[C@]5(O)C[C@H]3O)[C@@H]3COC(=O)[C@H]23)OCO4)cc(OC)c1O`, the max dye-equivalent concentration entry is “inactive”.

For `Cc1ccc(C(=O)N2CCCCCC2)cc1Br`, the max dye-equivalent concentration entry was “inactive”.

As to `COc1ccccc1Nc1ncnc2c1oc1ccccc12`, the max dye-equivalent concentration was 84 nM (active).

In the case of `CCN(CC(=O)NCc1cccs1)c1nnnn1-c1ccccc1`, the max dye-equivalent concentration result is “inactive”.

For the molecule `CC1CCCC(NC(=O)CSc2nccn2C)C1C` (stereo unspecified), the max dye-equivalent concentration entry was “inactive”.

`CC(=O)Oc1ccc2c(C)c(CC(C)O)c(=O)oc2c1` (stereo unspecified): the max dye-equivalent concentration was 21000 nM (active).

On to `COCCCNC(=O)C1CC(=O)N(c2ccc(C)cc2)C1` (stereo unspecified), for which the max dye-equivalent concentration result was “inactive”.

Turning to `Cn1cccc1C(=O)Nc1nccs1`, the max dye-equivalent concentration result was “inactive”.

Turning to `CCOC(=O)C1CCCCN1Cc1ccc(OC)c(OC)c1OC` (stereo unspecified), the max dye-equivalent concentration result is “inactive”.

For the molecule `Cc1ccc(NC2=NC(c3ccccc3)n3c(nc(C)cc3=O)N2)cc1` (stereo unspecified), the max dye-equivalent concentration result was “inactive”.

For `O=C(CCn1c(=S)[nH]c2ccccc2c1=O)NCCCN1CCCC1=O`, the max dye-equivalent concentration result was “inactive”.

Consider `COc1ccc(CCn2c(-c3ccco3)nc3nc4ccccc4nc32)cc1OC`, for which the max dye-equivalent concentration is 11 nM (active).

As to `CCc1ccc(-c2nnn(Cc3nc4ccccc4s3)n2)cc1`, the max dye-equivalent concentration result is “inactive”.

For `CC(C)N1C(=O)C2C(C(=O)NC3CCCCC3)C3C=CC2(O3)C1C(=O)NC1CCCC1` (stereo unspecified), the max dye-equivalent concentration result was “inactive”.

On to `Cc1nc(N2CCN(c3ncccn3)CC2)c2oc3ccccc3c2n1`, for which the max dye-equivalent concentration result is “inactive”.

For `CN(Cc1ccco1)c1cc(-c2ccccc2C(F)(F)F)ncn1`, the max dye-equivalent concentration entry is “inactive”.

Consider `O=C(c1csnn1)N1CCC[C@@]2(CCN(c3cccc(-c4ccccc4)c3)C2)C1`, for which the max dye-equivalent concentration result is “inactive”.

Consider `N#Cc1ccccc1-c1ccc2ncnc(NCc3cccnc3)c2c1`, for which the max dye-equivalent concentration entry is “inactive”.

On to `COC(=O)c1ccc(CSc2ccccc2C)o1`, for which the max dye-equivalent concentration entry was “inactive”.

`O=C(COc1ccc2c3c(c(=O)oc2c1)CCC3)NC1CCCCC1`: the max dye-equivalent concentration was 82 nM (active).

Take `Cc1ccc(NC(=O)c2nc[nH]c2C(=O)N2CCCCC2)c(C(=O)c2ccccc2)c1`: the max dye-equivalent concentration entry is “inactive”.

Take `C/C(Cl)=C\Cn1c(Nc2cccc(C)c2)nc2c1c(=O)n(C)c(=O)n2C`: the max dye-equivalent concentration entry was “inactive”.

In the case of `O=c1oc2c(CN3CCCCC3)c(O)ccc2c2c1CCCCC2`, the max dye-equivalent concentration is 13000 nM (active).

Regarding `CCC(CC)C(=O)Nc1cc(C(=O)OC)cc(C(=O)OC)c1`, the max dye-equivalent concentration entry was “inactive”.
